The source made the active and inactive calls. Unless noted, no rule for the calls is given here.
Legend:
[1] = HepG2 liver cancer cell viability effects, profiling panel, resazurin fluorescence, 24 h, PK04 Diversity Set (AID 1172); conditions: higher = more signal
[2] = basal S. cerevisiae growth modulation, no modifier, primary screen, OD600, strain BY4716, 24 h, basal condition (AID 1173); conditions: OD600, 24 h, higher = more signal, called active from +8 up or from −8 down
[3] = MM1S myeloma cell viability, profiling panel, resazurin fluorescence, basal, 24 h, PK04 Diversity Set (AID 1174); conditions: higher = more signal, called active from +8 up or from −8 down;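 also: MM1S multiple myeloma cell line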
[4] = molecular target: Dihydroorotate dehydrogenase (quinone), mitochondrial (Plasmodium falciparum (isolate 3D7)) (UniProt Q08210); test: PfDHODH enzyme inhibitors, primary screen, biochemical, C-terminal His tag, absorbance 600 nm (AID 1175); conditions: DCIP absorbance 600 nm, higher = more signal, called active from +8 up or from −8 down;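 also: recombinant parasite enzyme with a five histidine tag at its C terminus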
Sequence of Dihydroorotate dehydrogenase (quinone), mitochondrial (Plasmodium falciparum (isolate 3D7)) (Q08210 whole entry, looked up): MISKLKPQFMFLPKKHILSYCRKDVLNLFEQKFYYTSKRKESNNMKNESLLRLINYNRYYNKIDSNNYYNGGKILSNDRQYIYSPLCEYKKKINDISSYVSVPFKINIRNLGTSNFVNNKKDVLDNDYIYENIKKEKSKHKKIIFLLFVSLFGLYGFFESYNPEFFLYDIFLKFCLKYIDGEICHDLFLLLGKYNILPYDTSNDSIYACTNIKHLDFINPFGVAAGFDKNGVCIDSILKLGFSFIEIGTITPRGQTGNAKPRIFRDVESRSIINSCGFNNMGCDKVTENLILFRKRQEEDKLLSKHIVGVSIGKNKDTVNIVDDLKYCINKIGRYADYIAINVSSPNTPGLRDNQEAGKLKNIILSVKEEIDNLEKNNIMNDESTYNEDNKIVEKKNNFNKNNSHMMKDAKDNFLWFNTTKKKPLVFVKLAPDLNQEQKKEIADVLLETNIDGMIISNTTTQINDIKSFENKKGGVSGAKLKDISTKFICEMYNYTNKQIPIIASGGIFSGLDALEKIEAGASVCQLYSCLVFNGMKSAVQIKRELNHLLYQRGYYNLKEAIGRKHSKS

[5] = P. aeruginosa biofilm formation inhibitors, primary screen, strain PAO1, LB-PBS medium, absorbance 600 nm (AID 1176); conditions: P. aeruginosa PAO1 growth/biofilm, A600, 12 h; higher = more signal
[6] = S. cerevisiae RM11-1a growth modifiers, primary screen, strain RM11-1a, OD600, basal, 24 h (AID 1177); conditions: OD600, 24 h, higher = more signal, called active from +8 up or from −8 down;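 also: cultures grown under basal conditions with no added stressor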
[7] = E. coli acrAB mutant growth effects, primary screen, E. coli filamentation inducers, strain DRC39, OD650, 24 h (AID 1178); conditions: higher = more signal, called active from +8 up or from −8 down;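 also: growth measured as culture turbidity by optical density at 650 nm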
[8] = E. coli acrAB mutant growth effects, primary screen, E. coli filamentation inducers, strain DRC39, OD650, 48 h (AID 1179);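 also: screen aims at cell division blockers that make cells filament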; conditions: E. coli DRC39 delta-acrAB growth, higher = more signal, called active from +8 up or from −8 down
[9] = RPMI8226 myeloma cell viability, profiling panel, resazurin fluorescence, basal, 24 h, PK04 Diversity Set (AID 1180); conditions: higher = more signal;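 also: RPMI8826 multiple myeloma cell line at 5000 cells per well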
[10] = molecular target: E3 ubiquitin-protein ligase XIAP (Homo sapiens) (UniProt P98170); test: XIAP binders, primary screen, biophysical, small-molecule microarray, fluorescence 635 nm (AID 1181); conditions: small-molecule microarray binding, higher = more signal;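 also: score merges 667 nm emission and signal to noise over triplicate slides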
Sequence of E3 ubiquitin-protein ligase XIAP (Homo sapiens) (P98170 whole entry, looked up): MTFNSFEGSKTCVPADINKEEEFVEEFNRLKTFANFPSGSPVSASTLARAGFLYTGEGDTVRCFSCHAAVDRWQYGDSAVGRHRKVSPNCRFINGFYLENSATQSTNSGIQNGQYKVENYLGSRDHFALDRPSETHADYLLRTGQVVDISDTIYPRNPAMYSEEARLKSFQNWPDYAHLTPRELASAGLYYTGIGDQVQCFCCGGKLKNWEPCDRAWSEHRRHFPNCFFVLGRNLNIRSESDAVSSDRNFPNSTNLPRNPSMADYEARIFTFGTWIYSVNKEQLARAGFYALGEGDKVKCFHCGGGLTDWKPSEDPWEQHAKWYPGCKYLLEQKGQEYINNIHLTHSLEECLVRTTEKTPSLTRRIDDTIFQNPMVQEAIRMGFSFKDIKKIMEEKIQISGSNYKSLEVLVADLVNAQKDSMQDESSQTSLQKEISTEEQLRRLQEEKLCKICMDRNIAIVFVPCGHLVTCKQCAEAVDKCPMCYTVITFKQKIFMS

[11] = system: XIP peptide (Xip251-270) binding; test: small-molecule binders of XIP peptide, primary screen, biochemical, small-molecule microarray, fluorescence 635/667 nm, 0.1 µg/mL protein (AID 1182); conditions: fluorescent protein binding, 635 nm, higher = more signal, called active from +8 up or from −8 down
XIP peptide (Xip251-270) = test: small-molecule binders of XIP peptide, primary screen, biochemical, small-molecule microarray, fluorescence 635/667 nm, 0.5 µg/mL protein (AID 1183); conditions: small-molecule microarray binding, fluorescence 635 nm; higher = more signal
[12] = Plasmodium falciparum growth inhibition, primary screen, strain 3D7, DAPI fluorescence, 100 nL (AID 1184);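 also: parasites grown inside human red blood cells in medium with human serum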; conditions: P. falciparum 3D7 growth, 3 d, higher = more signal
[13] = molecular target: Homeobox protein Hox-A13 (Mus musculus) (UniProt Q62424); test: inhibitors of HoxA13-DNA binding, primary screen, biochemical, fluorescence polarization, labeled oligonucleotide (AID 1185); conditions: 15 min, higher = more signal, called active from +8 up or from −8 down
Sequence of Homeobox protein Hox-A13 (Mus musculus) (Q62424 whole entry, looked up): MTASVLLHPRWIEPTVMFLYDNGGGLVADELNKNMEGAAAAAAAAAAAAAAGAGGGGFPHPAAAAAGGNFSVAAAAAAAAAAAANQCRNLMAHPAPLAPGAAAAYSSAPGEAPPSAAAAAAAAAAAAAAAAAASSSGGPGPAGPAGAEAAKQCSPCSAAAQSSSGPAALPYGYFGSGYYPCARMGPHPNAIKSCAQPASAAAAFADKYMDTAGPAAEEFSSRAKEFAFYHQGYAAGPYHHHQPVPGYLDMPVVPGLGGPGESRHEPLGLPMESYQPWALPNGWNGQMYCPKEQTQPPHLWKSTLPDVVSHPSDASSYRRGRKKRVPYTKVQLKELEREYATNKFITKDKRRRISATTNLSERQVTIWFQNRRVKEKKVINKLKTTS

[14] = inhibitors of hydroxyurea-induced Chk1 phosphorylation, primary screen, imaging, HeLa, phospho-Chk1 antibody, percent positive cells (AID 1186); conditions: hydroxyurea-induced phospho-Chk1 immunofluorescence imaging, higher = more signal
[15] = inhibitors of hydroxyurea-induced Chk1 phosphorylation, primary screen, imaging, HeLa, phospho-Chk1 nuclear intensity (AID 1187); conditions: hydroxyurea-induced phospho-Chk1 immunofluorescence imaging, higher = more signal

| Compound | z-score [1] | z-score [2] | z-score [3] | composite z-score [4] | z-score [5] | z-score [6] | z-score [7] | z-score [8] | z-score [9] | composite z-score [10] | composite z-score [11] | composite z-score (XIP peptide (Xip251-270)) | z-score [12] | z-score [13] | z-score [14] | z-score [15] |
| --- | --- | --- | --- | --- | --- | --- | --- | --- | --- | --- | --- | --- | --- | --- | --- | --- |
| CCOC(=O)C[C@H]1[C@H](OC(=O)c2cc3ccccc3oc2=O)[C@@H](NC(=O)Cc2ccc(OC)cc2)c2cc(OCCCO)ccc2N1C(=O)c1ccccc1 | -1.1 | -2.06 (inactive) | -0.218 (inactive) | -2.42 (inactive) | -0.329 (inactive) | 0.0296 (inactive) | -0.682 (inactive) | -0.784 (inactive) | -1.22 | 0.0997 | 0.48 (inactive) | 0.853 | -1.9 | -2.46 (inactive) | 0.907 (inactive) | 0.546 (inactive) |
| COc1cc2c(cc1OC)CN(C(=O)[C@H]1[C@@H]3C(=O)O[C@@H](c4ccccc4)[C@@H](c4ccccc4)N3[C@@H](c3ccc(O)cc3)[C@]13C(=O)Nc1ccc(C#CC4=CCCCC4)cc13)CC2 | -0.436 | -1.16 (inactive) | -0.16 (inactive) | -1.05 (inactive) | 1.08 (inactive) | 0.449 (inactive) | -0.222 (inactive) | -0.273 (inactive) | 0.916 | -0.359 | 0.546 (inactive) | 0.795 | -2.08 | 1.4 (inactive) | 0.138 (inactive) | 0.352 (inactive) |
| CCCCN1CC=CC23O[C@@H]4/C=C\CCC(C)OC(=O)C4[C@H]2C(=O)N(CCCCCO)[C@@H]3C1=O (stereo partly drawn) | 0.389 | 0.0305 (inactive) | 0.96 (inactive) | 0.18 (inactive) | 0.646 (inactive) | -0.0125 (inactive) | 0.511 (inactive) | 0.35 (inactive) | 0.05 | -0.0436 | -0.725 (inactive) | 0.552 | -0.232 | -4.53 (inactive) | -0.795 (inactive) | -0.518 (inactive) |
| CC(C)C[C@@H]1NC(=O)[C@H]2C[C@@H](C(=O)NCCCCCCN(C)C)[C@@H](c3ccc(O)cc3)N2C1=O | -0.447 | -0.476 (inactive) | -0.671 (inactive) | -0.687 (inactive) | -0.214 (inactive) | -0.217 (inactive) | 0.0306 (inactive) | 0.152 (inactive) | -1.26 | 0.125 | 1.2 (inactive) | 0.876 | 1.26 | -1.57 (inactive) | 0.731 (inactive) | 0.387 (inactive) |
| COCCCNC(=O)[C@@]1(Cc2ccccc2N=[N+]=[N-])N=C(c2ccc(OCCCO)cc2)O[C@H]1c1ccccc1N=[N+]=[N-] | -0.993 | -0.181 (inactive) | -2.32 (inactive) | 1.21 (inactive) | 0.454 (inactive) | 1.83 (inactive) | 0.478 (inactive) | -0.607 (inactive) | -1.99 | 0.323 | 0.0041 (inactive) | 0.771 | -2.43 | -2.81 (inactive) | -0.559 (inactive) | -0.225 (inactive) |
| CN1C(=O)C2C=CC(C(O)c3ccccc3)N(Nc3ccccc3)C2C1=O (stereo not drawn) | -1.05 | -0.506 (inactive) | -1.83 (inactive) | 0.0323 (inactive) | 1.67 (inactive) | 0.166 (inactive) | -1.17 (inactive) | -1.29 (inactive) | -1.52 | 0.0651 | 0.599 (inactive) | 0.357 | -0.206 | -2.83 (inactive) | 0.861 (inactive) | 0.163 (inactive) |
| COCCn1c(C(=O)N2CCCC2)cc2c1C[C@H]1CN(C(=O)c3ccccc3)[C@@](Cc3ccc(F)cc3)(C(=O)OC)[C@@H]21 | 0.203 | 0.734 (inactive) | -0.829 (inactive) | -0.343 (inactive) | 0.315 (inactive) | 0.39 (inactive) | -0.0243 (inactive) | -0.622 (inactive) | -1.37 | 0.0927 | 0.254 (inactive) | 0.794 | -1.01 | -5.83 (inactive) | 0.0536 (inactive) | 0.375 (inactive) |
| COC(=O)[C@@]1(Cc2ccccc2)[C@H]2c3cc(C(=O)N4CCCC4)n(Cc4cccc5ccccc45)c3C[C@H]2CN1C(=O)c1ccccc1 | -1.13 | 1.37 (inactive) | -1.65 (inactive) | -0.323 (inactive) | -0.347 (inactive) | 0.224 (inactive) | -0.131 (inactive) | -0.0176 (inactive) | -1.9 | -0.0082 | 0.112 (inactive) | -0.569 | -1.35 | -3.06 (inactive) | 1.05 (inactive) | 0.243 (inactive) |
| C#CCN(CC1=CCCCC1)[C@H](c1ccccc1Br)[C@@H](O)Cc1ccccc1 | 1.47 | -2.52 (inactive) | 1.05 (inactive) | 0.0019 (inactive) | 0.236 (inactive) | 0.404 (inactive) | 0.657 (inactive) | 0.406 (inactive) | -0.486 | -0.209 | 0.0838 (inactive) | -0.43 | 0.47 | -0.843 (inactive) | -0.164 (inactive) | -0.155 (inactive) |
| CCOC(=O)C[C@H]1[C@H](OC(=O)c2ccc(C(=O)c3ccccc3)cc2)[C@@H](NC(=O)c2ccc(-c3ccccc3)cc2)c2cc(OCCCO)ccc2N1C(=O)c1ccccc1 | -0.587 | -0.0317 (inactive) | -0.27 (inactive) | -0.972 (inactive) | 0.0429 (inactive) | -0.469 (inactive) | -0.486 (inactive) | -0.566 (inactive) | -0.387 | 0.0153 | 0.233 (inactive) | 0.549 | -0.786 | -1.36 (inactive) | 0.428 (inactive) | 0.303 (inactive) |
| CCCC[C@@H]1C[C@H]1[C@@H](NC(=O)c1ccco1)c1ccc(C(=O)OC)cc1 | -0.351 | 0.788 (inactive) | -0.184 (inactive) | -0.271 (inactive) | 0.812 (inactive) | -0.716 (inactive) | -1.03 (inactive) | -0.489 (inactive) | -0.826 | 0.104 | -0.687 (inactive) | -0.16 | -0.941 | 0.198 (inactive) | 0.29 (inactive) | 0.0944 (inactive) |
| [N-]=[N+]=Nc1ccccc1[C@H]1OC(c2ccc(OCCCO)cc2)=N[C@@]1(Cc1ccccc1)C(=O)O | 0.615 | -0.967 (inactive) | -0.149 (inactive) | 1.12 (inactive) | 0.631 (inactive) | 0.222 (inactive) | 0.451 (inactive) | 0.534 (inactive) | -0.434 | 0.0735 | 0.387 (inactive) | 0.686 | -1.23 | -5.18 (inactive) | -0.48 (inactive) | -0.822 (inactive) |
| CN(C)C(=O)[C@@]1(Cc2ccccc2)N=C(c2ccc(OCCCO)cc2)O[C@H]1c1ccccc1N=[N+]=[N-] | -0.697 | -1.27 (inactive) | -3.56 (inactive) | 0.2 (inactive) | 0.0533 (inactive) | -0.0844 (inactive) | 0.754 (inactive) | 0.579 (inactive) | -5.06 | 0.15 | -0.111 (inactive) | 0.651 | -1.93 | -4.88 (inactive) | -0.524 (inactive) | -0.793 (inactive) |
| C=CC[C@]1(C(=O)N2CCCCC2)N=C(c2ccc(OCCCO)cc2)O[C@H]1c1ccccc1 | 1.77 | -2.06 (inactive) | 0.91 (inactive) | -0.309 (inactive) | -0.481 (inactive) | 0.646 (inactive) | 0.825 (inactive) | -0.189 (inactive) | 1.93 | -0.0563 | 0.754 (inactive) | 0.807 | -2.03 | -5.69 (inactive) | -0.0473 (inactive) | 0.452 (inactive) |
| COC(=O)c1c(CC[C@@H](CO)NC(=O)N[C@@H](C)Cn2cc(C3(O)CCCCC3)nn2)oc(C(C)=O)c1C(=O)OC | -1.26 | -2.52 (inactive) | -0.131 (inactive) | -2.71 (inactive) | 0.0793 (inactive) | -0.314 (inactive) | 0.104 (inactive) | -0.305 (inactive) | -0.8 | -0.039 | 0.946 (inactive) | 0.836 | -2.45 | -3.05 (inactive) | 0.0032 (inactive) | 0.715 (inactive) |
| O=C1O[C@H](c2ccccc2)[C@H](c2ccccc2)N2[C@H]1[C@@H](C(=O)Nc1nc3ccccc3s1)[C@]1(C(=O)Nc3ccc(C#CCCO)cc31)[C@H]2c1ccc(OCCO)cc1 | -0.251 | 1.2 (inactive) | 0.527 (inactive) | -1.6 (inactive) | 1.85 (inactive) | 1.67 (inactive) | -0.567 (inactive) | 0.161 (inactive) | -1.3 | 0.0637 | 0.497 (inactive) | 0.769 | -1.19 | 1.37 (inactive) | -0.239 (inactive) | -0.262 (inactive) |
| O=C(c1ccccc1)N1Cc2ccccc2[C@@H]2OC(c3ccc(OCCCO)cc3)=N[C@]2(Cc2ccccc2)C1=O | -0.448 | -0.485 (inactive) | -1.79 (inactive) | 0.369 (inactive) | 2.05 (inactive) | 0.843 (inactive) | -0.273 (inactive) | -0.749 (inactive) | -2.49 | -0.102 | 1.67 (inactive) | 0.576 | -2.2 | 1.01 (inactive) | 0.103 (inactive) | -0.3 (inactive) |
| O=C1O[C@@H](c2ccccc2)[C@@H](c2ccccc2)N2[C@@H](c3ccc(OCCO)cc3)[C@]3(C(=O)Nc4ccccc43)[C@@H](C(=O)NC[C@H](O)c3ccccc3)[C@H]12 | 0.665 | 1.33 (inactive) | 0.251 (inactive) | -0.854 (inactive) | 2.44 (inactive) | 1.84 (inactive) | 0.0225 (inactive) | -0.348 (inactive) | -0.0509 | -0.117 | 1.29 (inactive) | 0.345 | 0.0884 | -5.41 (inactive) | 0.167 (inactive) | 0.696 (inactive) |
